PubChem BioAssay (NCATS)
Inconclusive results are not listed. Active and inactive are the calls of the source. Calls come from the whole dose curve; as a rule, active = well fitted inhibition curve with a large enough effect; inconclusive = small, poorly fitted or top-dose-only effect; inactive = flat fitted curve, though single readings scatter.

test: P-glycoprotein substrates identified in KB-8-5-11 adenocarcinoma cell line, qHTS therapeutic library screen (AID 1346987); details: KB-8-5-11 (P-gp overexpressing) viability, CellTiter-Glo, 72 h; series mostly up to 44.5 µM; activity change, negative = cytotoxicity: at the top concentration; note: nearly all actives have a fitted effect of over 65% in size
In short: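 In this qHTS, P-gp-rich KB-8-5-11 cells received library compounds across a concentration range. Viability was quantified by luminescence after 72 h at 37 degree C.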
% is set by controls: 0 for no effect and ±100 for the full control effect; potency is the fitted concentration of half-maximal effect.

| SMILES | activity change, negative = cytotoxicity | Potency | outcome |
| --- | --- | --- | --- |
| COc1cc(C)c(C(=O)Oc2cc(C)c(C(=O)Oc3cc(C)c(C(=O)NC(C)C(=O)O)c(O)c3)c(O[C@@H]3O[C@H](CO)[C@@H](O)[C@H](O)[C@H]3OC(C)=O)c2)c(OC)c1 (stereo partly specified) | 9.86% [at 17.3 µM] (inactive) |  |  |
| COC(=O)C1=CO[C@@H](O[C@@H]2O[C@H](CO)[C@@H](O)[C@H](O)[C@H]2O)[C@@H]2[C@@](C)(O)[C@@H](OC(=O)/C=C/c3ccc(O)cc3)C[C@]12O | 1.48% [at 17.3 µM] (inactive) |  |  |
| CC(C)(C)Nc1nc2cc(Cl)c(Cl)cc2nc1S(C)(=O)=O |  | 14.6 µM (active) |  |
| COC(=O)N1CCC(n2ncc3c(N4CCOCC4)nc(-c4ccc(NC(=O)Nc5ccc(CO)cc5)cc4)nc32)CC1 |  | 2.59 µM (active) |  |
| CC(C)c1nnc(-c2ccc(-c3ccccc3)nc2)n1-c1cccc2nonc12 | 2.72% (inactive) |  |  |
| CC1(C)CC[C@]2(C(=O)O[C@@H]3O[C@H](CO)[C@@H](O)[C@H](O)[C@H]3O)CC[C@]3(C)C(=CCC4[C@@]5(C)CC[C@H](O[C@@H]6O[C@H](C(=O)O)[C@@H](O)[C@H](O[C@@H]7O[C@H](CO)[C@H](O)[C@H](O)[C@H]7O)[C@H]6O)C(C)(C)C5CC[C@]43C)C2C1 (stereo partly specified) |  |  | inactive [at 9.29 µM] |
| CC(C)(C)CCN1C[C@@H]2C(CNC(=O)c3cc(Cl)cc(Cl)c3)[C@@H]2C1 (stereo partly specified) | -23.6% (inactive) |  |  |
| C/C=C(\C)C(=O)O[C@H]1[C@@H](O[C@]2(COC(=O)CC(C)C)O[C@H](COC(=O)C(C)CC)[C@@H](OC(C)=O)[C@@H]2O)O[C@H](COC(C)=O)[C@@H](O)[C@@H]1O (stereo partly specified) | -6.72% [at 17.3 µM] (inactive) |  |  |
| CCOc1cc(CC(=O)NC(CC(C)C)c2ccccc2N2CCCCC2)ccc1C(=O)O (stereo unspecified) | 2.13% (inactive) |  |  |
| COc1ncc(Nc2ncc([C@@H](C)N3CCN(S(C)(=O)=O)CC3)cc2-c2nc(C)nc(N)n2)cc1F |  | 6.51 µM (active) |  |
| CS(=O)(=O)N(CC(=O)NCC1CC1)c1cc(C(F)(F)F)ccc1Cl | -5.71% (inactive) |  |  |
| Cc1ccc([N+](=O)[O-])cc1S(=O)(=O)N(C)/N=C/c1cnc2ccc(Br)cn12 |  | 0.231 µM (active) |  |
| CCOc1cc2ncc(C#N)c(Nc3ccc(F)c(Cl)c3)c2cc1NC(=O)/C=C/CN(C)C |  | 3.26 µM (active) |  |
| CC(=O)N1CCc2ccc(O)c(OC3OC(COC4OCC(O)(CO)C4O)C(O)C(O)C3O)c2C1Cc1ccc(O)cc1 (stereo unspecified) |  |  | inactive [at 17.3 µM] |
| C=C1CC[C@H]2[C@@](C)(CCC(O)[C@@]2(C)CO)[C@@H]1CCC1=CCOC1=O (stereo partly specified) | -20% (inactive) |  |  |
| C[C@@H]1CC[C@]2(C(=O)OC3OC(CO)C(O)C(O)C3O)CC[C@]3(C)C(=CCC4[C@@]5(C)CC[C@H](O)[C@](C)(C(=O)O)C5CC[C@]43C)C2[C@]1(C)O (stereo partly specified) |  |  | inactive [at 17.3 µM] |
| CC1C(=O)CC2C3CCC(C(=O)O)C12CC3(C)CO (stereo unspecified) | -8.27% (inactive) |  |  |
| CC1(C)CC2C(C1)C(C)(O)C13CC1(COC3=O)C2O (stereo unspecified) | -11.5% (inactive) |  |  |
| CC(C)CCC[C@@H](C)[C@H]1CC[C@H]2[C@@H]3CC(=O)[C@H]4C[C@@H](O)CC[C@]4(C)[C@H]3CC[C@]12C | -15.6% (inactive) |  |  |
| CC1(C)CCC2(C(=O)OC3OC(CO)C(O)C(O)C3O)CCC3(C)C(=CCC4C5(C)CCC(O)C(C)(C(=O)O)C5CCC43C)C2C1O (stereo unspecified) | 1.24% [at 17.3 µM] (inactive) |  |  |
| C=C1C[C@]23C[C@H]1CC[C@H]2[C@@]12CC[C@H](O)[C@@](C)(C(=O)O1)[C@H]2[C@@H]3C(=O)O | 5% (inactive) |  |  |
| CC/C=C/CC1=C(CCCCC(CCC(=O)O)OC(C)=O)CCC1=O (stereo unspecified) | -17.4% (inactive) |  |  |
| CC(=O)O[C@@H]1[C@H](O)[C@@H](O[C@@H]2O[C@@H](C)[C@H](O[C@@H]3OC[C@@H](O)[C@H](O[C@@H]4OC[C@@H](O)[C@H](O)[C@H]4O)[C@H]3O)[C@@H](O[C@@H]3O[C@H](CO)[C@@H](O)[C@H](O)[C@H]3O)[C@H]2O)[C@H](OC(=O)[C@]23CCC(C)(C)C[C@H]2C2=CCC4[C@@]5(C)CC[C@H](O[C@@H]6O[C@H](C(=O)O)[C@@H](O)[C@H](O[C@@H]7OC[C@@H](O)[C@H](O)[C@H]7O)[C@H]6O[C@@H]6O[C@H](CO)[C@H](O)[C@H](O)[C@H]6O)[C@@](C)(C=O)C5CC[C@@]4(C)[C@]2(C)CC3)O[C@@H]1C (stereo partly specified) | 9.26% [at 5.11 µM] (inactive) |  |  |
| CN1CCN(C2CCC(n3cc(-c4ccc(Oc5ccccc5)cc4)c4c(N)ncnc43)CC2)CC1 (stereo unspecified) |  | 5.8 µM (active) |  |
| COc1ccc(CC2NCCc3c2[nH]c2ccc(C)cc32)cc1OC (stereo unspecified) | -20.8% (inactive) |  |  |
| CC(=O)O[C@@H](CO[C@@H]1O[C@H](CO)[C@H](O)[C@H](O)[C@H]1O)[C@]1(C)C=C2CC[C@@H]3C(C)(C)[C@@H](O)CC[C@@]3(C)[C@@H]2CC1 | 3.01% [at 17.3 µM] (inactive) |  |  |
